Experiments:
Assay in all cases: log2 ratio of Biotin-Ahx-Ub-VS probe labelling (fragment/DMSO); higher = less target engagement (more negative = stronger competition), active = hit call of the paper (q ≤ 0.05, log2 ratio ≤ -1)
Conditions in all cases: compound concentration: 200 uM; treatment time: 3 h
[1] = target: T1, USP19 (UniProt O94966)
T1 sequence (whole entry): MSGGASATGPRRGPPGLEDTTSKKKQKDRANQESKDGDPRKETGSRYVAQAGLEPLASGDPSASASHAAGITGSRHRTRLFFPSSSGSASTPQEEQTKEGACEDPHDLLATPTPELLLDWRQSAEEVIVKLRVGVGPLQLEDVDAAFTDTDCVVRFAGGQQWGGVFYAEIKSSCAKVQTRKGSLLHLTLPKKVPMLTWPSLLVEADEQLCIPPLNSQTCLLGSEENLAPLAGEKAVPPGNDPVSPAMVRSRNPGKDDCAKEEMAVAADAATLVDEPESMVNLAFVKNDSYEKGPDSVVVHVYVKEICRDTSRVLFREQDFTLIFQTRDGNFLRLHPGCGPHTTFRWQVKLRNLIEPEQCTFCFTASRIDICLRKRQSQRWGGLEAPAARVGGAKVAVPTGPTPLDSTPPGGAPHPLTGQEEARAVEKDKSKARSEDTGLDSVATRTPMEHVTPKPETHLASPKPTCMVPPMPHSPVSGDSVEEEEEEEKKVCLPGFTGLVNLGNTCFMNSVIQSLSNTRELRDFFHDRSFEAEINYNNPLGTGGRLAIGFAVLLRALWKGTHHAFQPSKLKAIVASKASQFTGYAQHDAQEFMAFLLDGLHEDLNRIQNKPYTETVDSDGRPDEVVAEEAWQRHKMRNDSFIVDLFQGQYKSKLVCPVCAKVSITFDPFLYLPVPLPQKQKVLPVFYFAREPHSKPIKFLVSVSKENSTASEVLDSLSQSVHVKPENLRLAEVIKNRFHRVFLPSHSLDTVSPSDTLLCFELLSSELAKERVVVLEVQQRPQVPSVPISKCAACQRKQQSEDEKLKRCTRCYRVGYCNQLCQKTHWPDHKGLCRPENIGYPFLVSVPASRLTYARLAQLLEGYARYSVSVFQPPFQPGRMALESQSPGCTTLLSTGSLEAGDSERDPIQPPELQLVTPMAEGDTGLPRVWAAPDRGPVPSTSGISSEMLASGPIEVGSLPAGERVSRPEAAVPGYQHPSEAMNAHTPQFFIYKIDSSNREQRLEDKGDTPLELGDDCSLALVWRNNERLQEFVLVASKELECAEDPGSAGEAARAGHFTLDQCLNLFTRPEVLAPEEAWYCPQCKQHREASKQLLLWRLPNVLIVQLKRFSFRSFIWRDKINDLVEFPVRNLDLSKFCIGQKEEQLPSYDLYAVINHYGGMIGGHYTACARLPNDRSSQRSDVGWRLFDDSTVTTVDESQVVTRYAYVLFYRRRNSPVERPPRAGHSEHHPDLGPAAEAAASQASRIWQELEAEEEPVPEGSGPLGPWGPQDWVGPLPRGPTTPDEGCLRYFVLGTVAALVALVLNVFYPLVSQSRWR
How it was run: (§1)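 HEK293T lysate in Tris/CHAPS/IGEPAL buffer with protease inhibitors (495 µg per sample) was given fragment at 200 µM or vehicle for 3 h, in triplicate. It then received Biotin-Ahx-Ub-VS at 0.5 µM final for 1 h. Labelled DUBs were NeutrAvidin-enriched, digested with LysC and trypsin, and run by diaPASEF LC-MS/MS. Values are average log2 fragment/vehicle ratios by unpaired t-test on global-median-normalised Spectronaut quantities of proteins with ≥2 unique peptides.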

[2] = target: T2, USP22 (UniProt Q9UPT9)
T2 sequence (whole entry): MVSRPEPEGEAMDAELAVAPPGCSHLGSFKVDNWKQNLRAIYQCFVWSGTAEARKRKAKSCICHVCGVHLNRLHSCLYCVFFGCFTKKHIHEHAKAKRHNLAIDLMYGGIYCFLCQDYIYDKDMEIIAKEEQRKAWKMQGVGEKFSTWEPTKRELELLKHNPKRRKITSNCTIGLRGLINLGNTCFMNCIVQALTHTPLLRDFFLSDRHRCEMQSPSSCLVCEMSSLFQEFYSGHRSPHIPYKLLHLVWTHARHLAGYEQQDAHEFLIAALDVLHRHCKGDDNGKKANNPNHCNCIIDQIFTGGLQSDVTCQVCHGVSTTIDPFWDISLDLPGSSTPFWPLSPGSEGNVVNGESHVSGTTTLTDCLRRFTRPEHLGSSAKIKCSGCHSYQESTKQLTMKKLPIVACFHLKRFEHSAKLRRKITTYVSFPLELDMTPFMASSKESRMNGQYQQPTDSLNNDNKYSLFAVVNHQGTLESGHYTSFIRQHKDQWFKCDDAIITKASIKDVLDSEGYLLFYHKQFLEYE
How it was run: as §1

[3] = target: USP24 (UniProt Q9UPU5)
How it was run: as §1

[4] = target: T3, USP25 (UniProt Q9UHP3)
T3 sequence (whole entry): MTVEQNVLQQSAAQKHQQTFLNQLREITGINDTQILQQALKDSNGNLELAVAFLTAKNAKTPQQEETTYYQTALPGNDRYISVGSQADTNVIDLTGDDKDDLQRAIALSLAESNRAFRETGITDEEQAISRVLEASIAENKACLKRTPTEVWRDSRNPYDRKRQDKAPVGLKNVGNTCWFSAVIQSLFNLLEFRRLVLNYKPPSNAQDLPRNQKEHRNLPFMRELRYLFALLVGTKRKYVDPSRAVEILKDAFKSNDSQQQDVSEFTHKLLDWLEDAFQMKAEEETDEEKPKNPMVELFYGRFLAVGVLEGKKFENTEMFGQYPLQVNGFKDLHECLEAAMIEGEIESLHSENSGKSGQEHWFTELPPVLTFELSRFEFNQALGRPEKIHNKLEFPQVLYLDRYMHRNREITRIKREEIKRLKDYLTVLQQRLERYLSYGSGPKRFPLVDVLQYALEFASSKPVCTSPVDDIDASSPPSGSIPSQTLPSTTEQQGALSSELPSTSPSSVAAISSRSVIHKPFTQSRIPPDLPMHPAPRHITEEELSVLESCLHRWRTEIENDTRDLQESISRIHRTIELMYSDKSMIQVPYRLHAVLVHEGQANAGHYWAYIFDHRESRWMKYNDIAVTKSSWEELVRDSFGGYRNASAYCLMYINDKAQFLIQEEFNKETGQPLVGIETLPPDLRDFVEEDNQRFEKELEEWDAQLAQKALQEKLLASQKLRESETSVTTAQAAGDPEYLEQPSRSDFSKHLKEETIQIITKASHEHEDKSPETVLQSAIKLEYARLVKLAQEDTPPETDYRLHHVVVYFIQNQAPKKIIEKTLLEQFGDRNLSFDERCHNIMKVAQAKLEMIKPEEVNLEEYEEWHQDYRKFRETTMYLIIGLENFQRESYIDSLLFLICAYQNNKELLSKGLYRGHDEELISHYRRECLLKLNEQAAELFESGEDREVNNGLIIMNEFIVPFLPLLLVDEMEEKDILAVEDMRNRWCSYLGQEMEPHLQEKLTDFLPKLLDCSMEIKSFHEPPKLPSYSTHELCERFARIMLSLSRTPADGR
How it was run: as §1

[5] = target: T4, USP28 (UniProt Q96RU2)
T4 sequence (whole entry): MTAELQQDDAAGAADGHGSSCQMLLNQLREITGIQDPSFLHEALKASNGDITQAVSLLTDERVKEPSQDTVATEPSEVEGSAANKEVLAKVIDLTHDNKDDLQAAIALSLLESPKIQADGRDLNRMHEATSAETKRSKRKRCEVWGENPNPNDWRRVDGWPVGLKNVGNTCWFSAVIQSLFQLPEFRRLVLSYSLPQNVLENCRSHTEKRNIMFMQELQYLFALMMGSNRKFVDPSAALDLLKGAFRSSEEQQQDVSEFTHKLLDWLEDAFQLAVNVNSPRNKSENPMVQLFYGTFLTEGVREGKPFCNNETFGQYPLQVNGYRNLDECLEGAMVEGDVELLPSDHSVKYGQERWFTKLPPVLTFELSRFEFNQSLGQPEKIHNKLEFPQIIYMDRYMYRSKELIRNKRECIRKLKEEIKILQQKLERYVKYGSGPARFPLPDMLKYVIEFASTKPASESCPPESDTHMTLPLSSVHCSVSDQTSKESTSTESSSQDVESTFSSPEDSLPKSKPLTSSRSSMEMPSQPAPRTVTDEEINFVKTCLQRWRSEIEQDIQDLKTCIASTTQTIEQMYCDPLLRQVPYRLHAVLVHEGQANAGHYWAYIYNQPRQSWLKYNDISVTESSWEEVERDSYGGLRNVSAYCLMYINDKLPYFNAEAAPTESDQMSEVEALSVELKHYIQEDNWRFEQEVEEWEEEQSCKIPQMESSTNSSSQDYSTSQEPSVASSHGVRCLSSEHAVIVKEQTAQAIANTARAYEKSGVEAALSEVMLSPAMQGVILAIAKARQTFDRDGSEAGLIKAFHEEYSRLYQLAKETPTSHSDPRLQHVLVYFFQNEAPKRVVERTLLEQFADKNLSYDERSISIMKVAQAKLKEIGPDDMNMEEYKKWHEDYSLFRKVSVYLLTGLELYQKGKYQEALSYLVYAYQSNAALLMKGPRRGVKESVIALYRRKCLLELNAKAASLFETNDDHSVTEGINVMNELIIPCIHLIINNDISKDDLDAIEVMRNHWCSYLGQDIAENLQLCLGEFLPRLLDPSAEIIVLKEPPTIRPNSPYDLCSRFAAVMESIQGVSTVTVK
How it was run: as §1

Measured: log2 ratio of Biotin-Ahx-Ub-VS probe labelling

Chain of USP24 (Q9UPU5 whole entry): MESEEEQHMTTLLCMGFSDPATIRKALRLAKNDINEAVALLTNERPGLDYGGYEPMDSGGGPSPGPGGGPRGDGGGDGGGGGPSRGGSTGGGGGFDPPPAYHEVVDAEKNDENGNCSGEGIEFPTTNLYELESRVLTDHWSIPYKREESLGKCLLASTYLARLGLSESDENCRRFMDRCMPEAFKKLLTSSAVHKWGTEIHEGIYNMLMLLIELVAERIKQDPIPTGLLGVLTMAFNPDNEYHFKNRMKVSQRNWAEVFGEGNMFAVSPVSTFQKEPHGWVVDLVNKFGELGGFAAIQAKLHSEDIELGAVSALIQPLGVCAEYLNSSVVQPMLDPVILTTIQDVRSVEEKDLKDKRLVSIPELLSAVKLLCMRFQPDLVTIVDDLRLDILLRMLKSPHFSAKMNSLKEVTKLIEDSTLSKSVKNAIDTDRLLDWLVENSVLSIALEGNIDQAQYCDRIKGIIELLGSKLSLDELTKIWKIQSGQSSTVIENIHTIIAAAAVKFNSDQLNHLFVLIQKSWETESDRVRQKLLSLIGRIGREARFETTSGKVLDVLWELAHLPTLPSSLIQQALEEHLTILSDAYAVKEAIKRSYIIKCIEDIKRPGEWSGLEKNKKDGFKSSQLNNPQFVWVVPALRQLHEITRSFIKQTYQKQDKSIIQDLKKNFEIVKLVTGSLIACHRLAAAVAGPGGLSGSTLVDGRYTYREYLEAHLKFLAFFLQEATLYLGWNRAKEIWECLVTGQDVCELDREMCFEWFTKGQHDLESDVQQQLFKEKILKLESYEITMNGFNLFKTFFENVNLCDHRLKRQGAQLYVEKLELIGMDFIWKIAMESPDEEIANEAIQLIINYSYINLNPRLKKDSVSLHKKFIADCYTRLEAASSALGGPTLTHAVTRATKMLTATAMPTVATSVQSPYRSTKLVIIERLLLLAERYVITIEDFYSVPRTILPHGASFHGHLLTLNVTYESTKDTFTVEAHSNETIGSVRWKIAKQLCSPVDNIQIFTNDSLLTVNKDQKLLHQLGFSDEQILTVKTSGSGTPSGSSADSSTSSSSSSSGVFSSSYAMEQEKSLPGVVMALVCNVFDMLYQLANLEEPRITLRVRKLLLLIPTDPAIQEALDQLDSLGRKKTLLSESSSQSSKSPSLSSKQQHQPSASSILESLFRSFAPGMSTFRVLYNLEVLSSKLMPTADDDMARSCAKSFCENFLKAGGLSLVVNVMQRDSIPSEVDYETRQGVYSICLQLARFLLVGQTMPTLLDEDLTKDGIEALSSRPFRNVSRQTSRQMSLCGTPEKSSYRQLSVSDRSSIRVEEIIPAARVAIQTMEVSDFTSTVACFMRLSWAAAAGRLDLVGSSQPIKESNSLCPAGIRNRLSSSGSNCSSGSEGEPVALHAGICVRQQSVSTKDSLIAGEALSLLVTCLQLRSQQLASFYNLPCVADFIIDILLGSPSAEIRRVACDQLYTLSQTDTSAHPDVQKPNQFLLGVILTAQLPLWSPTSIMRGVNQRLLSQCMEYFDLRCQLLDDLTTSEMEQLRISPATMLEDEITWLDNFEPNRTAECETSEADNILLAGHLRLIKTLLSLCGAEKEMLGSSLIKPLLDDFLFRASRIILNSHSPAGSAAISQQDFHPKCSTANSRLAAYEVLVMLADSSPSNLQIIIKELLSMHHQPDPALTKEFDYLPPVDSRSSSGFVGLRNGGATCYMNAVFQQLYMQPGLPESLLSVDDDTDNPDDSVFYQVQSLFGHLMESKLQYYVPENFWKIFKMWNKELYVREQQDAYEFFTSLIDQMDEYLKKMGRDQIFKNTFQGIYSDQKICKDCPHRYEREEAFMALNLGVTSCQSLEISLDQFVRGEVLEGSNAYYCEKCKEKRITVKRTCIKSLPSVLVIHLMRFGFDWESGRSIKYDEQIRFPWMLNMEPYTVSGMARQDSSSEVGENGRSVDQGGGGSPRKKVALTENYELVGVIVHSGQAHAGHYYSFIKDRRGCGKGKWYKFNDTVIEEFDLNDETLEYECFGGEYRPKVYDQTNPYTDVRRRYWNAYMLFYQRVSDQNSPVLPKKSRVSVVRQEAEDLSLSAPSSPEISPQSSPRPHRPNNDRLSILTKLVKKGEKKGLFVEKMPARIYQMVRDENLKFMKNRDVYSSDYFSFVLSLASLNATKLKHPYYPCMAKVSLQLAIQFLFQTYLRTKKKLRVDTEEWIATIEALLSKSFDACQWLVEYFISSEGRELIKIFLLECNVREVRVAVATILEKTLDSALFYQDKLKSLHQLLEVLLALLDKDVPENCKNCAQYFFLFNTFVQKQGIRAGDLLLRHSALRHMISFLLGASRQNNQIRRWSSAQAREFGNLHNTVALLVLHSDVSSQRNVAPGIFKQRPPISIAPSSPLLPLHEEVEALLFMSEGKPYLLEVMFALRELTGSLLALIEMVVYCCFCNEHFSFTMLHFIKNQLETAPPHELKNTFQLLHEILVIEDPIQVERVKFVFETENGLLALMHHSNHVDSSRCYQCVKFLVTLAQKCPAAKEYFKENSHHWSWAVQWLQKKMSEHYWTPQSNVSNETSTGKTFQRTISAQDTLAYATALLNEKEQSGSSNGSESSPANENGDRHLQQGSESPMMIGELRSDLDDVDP

Cc1c(NC(=O)CCl)c(=O)n(-c2ccccc2)n1C
inactive: [1] -0.181 | [2] -0.000691 | [3] -0.125 | [4] -0.16 | [5] -0.182

From the supplement of paper PMC11732987, “Enantioselective OTUD7B fragment discovery through chemoproteomics screening and high-throughput optimisation” (Communications Chemistry, 2025)
